Laboratory results as given in PubChem BioAssay (NCI).
This is part of a sample that, as a whole, favours compounds with a hit. Of some 83,000 tested, about 20% had one in any assay.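 Activity criterion: percent growth below 10, measured after cells in 96-well plates were exposed to a single compound concentration for 48 hours.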 A number with no mark means an inactive call. The source made the active and inactive calls.

What was measured:
Test in all cases: NCI-60 one-dose screen, 48 h (100 = growth as untreated, 0 = no growth, -100 = all killed)
Conditions in all cases: 10 µM unless noted
[1] = test system: HCT-15 colon
[2] = test system: HT29 colon
[3] = test system: SNB-75 CNS
[4] = test system: SNB-19 CNS
[5] = test system: U251 CNS
[6] = test system: PC-3 prostate
[7] = test system: SK-MEL-5 melanoma
[8] = test system: UACC-62 melanoma
[9] = test system: LOX IMVI melanoma
[10] = test system: SK-MEL-28 melanoma

Structure (SMILES)	growth [1]	growth [2]	growth [3]	growth [4]	growth [5]	growth [6]	growth [7]	growth [8]	growth [9]	growth [10]
N#Cc1ccc(Oc2ccc3ccc(=O)oc3c2)cc1	98%	114%	97.2%	89.3%	91.7%	94.5%	103%	88.3%	93.4%	107%
Cc1cc(Cl)cc(CN(Cc2ccccc2)Cc2c(O)ccc3ccccc23)c1O	108%	98.5%	94.5%	99.9%	98.5%	88.5%	95.1%	89.3%	90.2%	113%
CC1(C)[C@@H](O)CC[C@]2(C)[C@H]3CC[C@@H]4[C@H]5[C@H](c6cn(-c7ccccc7)nn6)CC[C@]5(CO)CC[C@@]4(C)[C@]3(C)CC[C@@H]12	88.8%	84.7%	81.9%	93.1%	89.6%	52.8%	83.7%	79.6%	95.6%	88.7%
N#CCNc1ccc(C(=O)O)cc1	105%	101%	103%	102%	95%	94.3%	101%	107%	98.5%	118%
O=C1c2ccccc2C(=O)c2c1oc1c2c(=O)[nH]c2ccc(Cl)cc21	-31.1% (active)	66.4%	-9.01% (active)	7.11% (active)	-77.5% (active)	-33.3% (active)	12.3%	75.1%	11.1%	-11.8% (active)
COc1ccc(/C=C/C(=O)c2ccc(NC(=O)CSc3nnc(-c4ccc(OC)c(OC)c4)n3-c3ccccc3)cc2)cc1	4.42% (active)	43.7%	63.3%	60.5%	-9.68% (active)	53.1%	73.4%	68.4%	-87.5% (active)	95.8%
Cc1ccc(CS/C(=C\c2ccc([N+](=O)[O-])cc2)C(=O)c2ccc(F)cc2)cc1	-6.39% (active)	-20.1% (active)	79.8%	34.6%	-20.4% (active)	40.9%	62.7%	30.9%	-4.93% (active)	93.5%
COc1ccc(-c2nc(C#N)c(NCC(c3ccc(Cl)cc3)N3CCCCC3)o2)cc1 (stereo not given)	69.4%	85.6%	91%	113%	96%	75.3%	93.2%	90.4%	93.8%	94.3%
COc1ccc(C2N(c3cc(OC)c(OC)c(OC)c3)C(=O)C2(F)F)cc1F (stereo not given)	19.4%	11.2%	64.7%	52.9%	41.6%	35.9%	8.08% (active)	55.5%	27.1%	77.2%
CCOC(=O)c1c(C)nc2c(c1N)CC(=O)N2CCc1ccccc1	17.2%	6.02% (active)	80.1%	22.4%	31.8%	17.3%	3.27% (active)	32.1%	9.25% (active)	39.9%
COc1ccc2[nH]c(=O)c(/C=C/C(=O)/C=C/c3ccc(O)c(OC)c3)cc2c1	2.08% (active)	-38.7% (active)	59.8%	36.3%	-13% (active)	9.53% (active)	9.36% (active)	10.8%	-36% (active)	16.8%
CC1(c2ccccc2Cl)NC(=O)NC1=O (stereo not given)	99.2%	97.9%	88.1%	97.8%	96.7%	91.2%	101%	95.5%	97.5%	105%
COc1cc(NCC(=O)Nc2cc(Nc3ccc(C)cc3)ncn2)c(Cl)c(OC)c1Cl	89.9%	95.3%	78.4%	95.9%	87.2%	69.1%	91.6%	75.3%	84.5%	107%
Nc1c(C(=O)Nc2cccc3ccccc23)sc2nc3c(cc12)CCCCC3	28.6%	19.1%	19.4%	27.2%	16.8%	34.1%	37.1%	38%	38.4%	71.7%
C=C1C(=O)O[C@H]2[C@H]1CC/C(COC(=O)c1c[nH]c3ccccc13)=C\CC[C@@]1(C)O[C@@H]21	-69.5% (active)	-59.8% (active)	-2.2% (active)	-40.3% (active)	-81.2% (active)	-52.1% (active)	-98.2% (active)	-69.1% (active)	-94.8% (active)	-63.8% (active)
N#Cc1c(-c2ccc(F)cc2)c(C#N)c2c(C#N)c(N)nn2c1N	106%	98.7%	87.8%	108%	94.7%	77.4%	96.8%	105%	89.9%	111%
CC(C)NS(=O)(=O)c1cccc(-c2ccc3c4c(n(CCCN(C)C)c(=O)c3c2)-c2ccccc2C4=O)c1	67.9%	-16.2% (active)	88.9%	110%	56%	99.8%	94.1%	106%	100%	99.5%
N#Cc1c(-c2ccc(Cl)cc2)cc(-c2cc3ccccc3o2)nc1SCC(=O)c1ccc(Cl)cc1	91.4%	97.1%	76.7%	99.9%	93.8%	84.6%	100%	93.5%	91%	100%
NCCCn1c2c(c3cc(-c4ccn[nH]4)ccc3c1=O)C(=O)c1ccccc1-2	31.2%	9.31% (active)	42.2%	55%	37.1%	50%	58.4%	78%	47.1%	111%
CCOC(=O)/C(=C/c1c(-c2ccccc2)[nH]c2ccccc12)C(=O)c1ccc(Cl)cc1	21.2%	44%	35%	79.4%	50.5%	12.5%	53.4%	43.5%	44.3%	75.6%
CCOCc1nc2ccccc2c(=O)[nH]1	97.2%	95.9%	99.2%	101%	102%	95.2%	104%	102%	99.8%	106%

Structure (SMILES)	growth [1]	growth [2]	growth [3]	growth [4]	growth [5]	growth [6]	growth [7]	growth [8]	growth [9]	growth [10]
c1ccc2c3c([nH]c2c1)C(c1ccc(C2NCCc4c2[nH]c2ccccc42)cc1)NCC3 (stereo not given)	-65.8% (active)	-74.2% (active)	-11.4% (active)	2.5% (active)	-92.6% (active)	16.8%	-92.9% (active)	-69.9% (active)	-94.6% (active)	-52.8% (active)
NS(=O)(=O)c1ccc(-n2nc(-c3ccccc3)ccc2=O)cc1	108%	112%	114%	101%	99.2%	96.2%	109%	89.6%	104%	104%
C#C[C@@]1(O)[C@@H](CO)O[C@@H](n2cc(I)c3c(N)ncnc32)[C@@H]1O	5.73% (active)	2.8% (active)	-10.1% (active)	8.06% (active)	-0.637% (active)	4.04% (active)	-9.34% (active)	4.29% (active)	-42.3% (active)	43.2%
COc1ccc(-n2nc(C(=O)NCC(=O)O)nc2-c2ccccc2)cc1	113%	98.7%	103%	100%	107%	103%	100%	102%	94.1%	108%
O=C1Nc2ccc(Cl)cc2/C1=N/c1nc(-c2ccc(Cl)cc2)cs1	26.7%	-0.232% (active)	26.2%	10.8%	-3.58% (active)	2.97% (active)	8.24% (active)	-46.6% (active)	-7.47% (active)	16.3%
OCCNc1nc(NCCO)nc(Nc2ccc(C3=NN(c4cc(Cl)cc(Cl)c4)C(c4ccccc4)C3)cc2)n1 (stereo not given)	27.5%	9.1% (active)	52.5%	58.7%	27.2%	24.5%	51.7%	20.9%	-36.9% (active)	49.9%
COc1ccc(-c2[nH]c3ccccc3c2C=C(C#N)C#N)cc1	18%	10.3%	0.534% (active)	67%	27.8%	19.1%	2.62% (active)	15.2%	31.4%	44.5%
C[C@@H]1C(=O)[C@@H]2C[C@@H](O)[C@@H](O)C[C@]2(C)[C@H]2CC[C@@]3(C)C(=C12)CC[C@@H]3[C@@](C)(O)[C@H](O)CCC(C)(C)O	107%	97.6%	108%	104%	96.6%	96.4%	98.1%	97.8%	101%	113%
Nc1ccc(C2=NN(C(=O)c3cc(-c4ccc(Cl)cc4)nc4ccccc34)C(c3ccc(Cl)cc3)C2)cc1 (stereo not given)	26.3%	11.5%	67.5%	30.5%	31.5%	23.3%	28.3%	38%	48.3%	65%
Cc1c(Br)cccc1NC(=O)c1sc2nc3c(cc2c1N)CN(Cc1ccccc1)CC3	18.2%	0.812% (active)	-9.13% (active)	23%	9.19% (active)	31.8%	19.4%	28.1%	30.9%	53.8%
COc1cc(-c2nn(-c3ccc(Br)cc3)cc2CO)ccc1O	87.4%	88.8%	87.7%	94%	95.2%	75%	94.1%	78.9%	86.5%	110%
CC(=O)Oc1ccc(O)cc1	104%	87.3%	91.1%	96.2%	101%	87.1%	96.7%	86.6%	94.4%	104%
C=C1C(=O)O[C@H]2[C@H]1CC/C(COC(=O)c1cccnc1)=C\CC[C@@]1(C)O[C@@H]21	34.4%	33.5%	83.4%	90.2%	88.5%	66.1%	88.9%	69.5%	75%	89%
Nc1ccccc1NC(=O)c1ccc(CSc2nc(N3CCOCC3)c3cccn3n2)cc1	20.1%	0.895% (active)	20.3%	32.7%	2.15% (active)	23.1%	-41.1% (active)	-31.9% (active)	-38.6% (active)	16.3%
COc1cc(C2=NN(C=O)C(c3cccc(Nc4ccnc5cc(C(F)(F)F)ccc45)c3)C2)cc(OC)c1OC (stereo not given)	49.2%	15.3%	77.7%	64.2%	55.8%	31.7%	43%	75.4%	43.1%	50.6%
C=C1C(=O)O[C@H]2[C@H]1CC/C(C=Nc1c(N)cc(C(F)(F)F)cc1Br)=C\CC[C@@]1(C)O[C@@H]21	-55.1% (active)	-36.4% (active)	76.1%	33.7%	25.7%	6.24% (active)	33.7%	4.73% (active)	-74.4% (active)	-12.3% (active)
O=C1NC(SCc2ccc(F)cc2)=N/C1=C/c1cccc(OCc2ccc(Cl)cc2)c1	72.1%	68.1%	50.7%	33.4%	-41.2% (active)	77.5%	83%	72%	24.7%	91.2%
CCOC(=O)c1c(C)nc2c(c1N)/C(=C/c1cccs1)C(=O)N2Cc1ccccc1	19.5%	57.3%	72.6%	68.1%	49.8%	51.8%	83.8%	67.6%	36.4%	90.2%
O=C(Nc1nccs1)c1noc2ccccc12	92.8%	99.5%	87.9%	93.5%	98.5%	80%	91.5%	88%	95.8%	103%
CC[C@H](Nc1ncnc2nc[nH]c12)c1nc2cccc(CC(=O)c3ccc(C(=O)NO)cc3)c2c(=O)n1-c1ccccc1	102%	82%	56.3%	93.2%	89.3%	73.6%	96.6%	79.9%	91.7%	90.2%
O=c1c2ccccc2oc2ccc(OCCCCCN3CCCCCC3)cc12	33.1%	12.9%	77.1%	84%	60.3%	80.7%	-35.2% (active)	2.08% (active)	49.8%	86.3%
